Source: PubChem BioAssay AID1159580 (chemical genetic matrix, 2015)
In all, about 5,500 compounds went through this assay and about 2,000 (36%) were called active. Inconclusive results (about 18%) are left out. Cut-off read from the data, not from the text of the source: active = normalized growth mostly below about 0.91 (no sharp cut-off); inconclusive = no clear call, values can overlap the other calls; inactive = mostly above about 0.92. The list shows a part of the results.

Assay: chemical genetic growth profiling, strain panel (AID 1159580);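 note: tested at 20 µM; growth read once vehicle control cultures reached saturation at 30 °C; 1 = growth at the plate median or of vehicle wells; lower values mean less growth of the strain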
Conditions: growth OD

Measured: normalized growth

NS(=O)(=O)c1cc2c(cc1C(F)(F)F)NC(Cc1ccccc1)NS2(=O)=O (centres undefined)
inactive: S. cerevisiae deletion strains, locus YJR066W, strain TOR1, active compounds read low 0.949 | S. cerevisiae deletion strains, locus YKL009W, strain mrt4, active compounds read low 0.983 | S. cerevisiae deletion strains, locus YKL068W, active compounds read low 1 | S. cerevisiae deletion strains, locus YKL085W, strain MDH1 (second series), active compounds read low 0.999 | S. cerevisiae deletion strains, locus YKL085W, strain MDH1, active compounds read low 0.999 | S. cerevisiae deletion strains, locus YKL160W, strain elf1, active compounds read low 0.977 | S. cerevisiae deletion strains, locus YKL190W, strain CNB1, active compounds read low 1 | S. cerevisiae deletion strains, locus YKR001C, strain vps1, active compounds read low 0.982 | S. cerevisiae deletion strains, locus YKR026C, strain gcn3, active compounds read low 0.998 | S. cerevisiae deletion strains, locus YKR091W, strain srl3, active compounds read low 0.982 | S. cerevisiae deletion strains, locus YLL001W, strain dnm1, active compounds read low 0.981 | S. cerevisiae deletion strains, locus YLL026W, active compounds read low 0.991 | S. cerevisiae deletion strains, locus YLL041C, strain sdh2, active compounds read low 0.985 | S. cerevisiae deletion strains, locus YLR027C, strain aat2, active compounds read low 0.985 | S. cerevisiae deletion strains, locus YLR039C, strain RIC1, active compounds read low 1.04 | S. cerevisiae deletion strains, locus YLR058C, strain SHM2, active compounds read low 1 | S. cerevisiae deletion strains, locus YLR102C, strain apc9, active compounds read low 1.01 | S. cerevisiae deletion strains, locus YLR113W, strain HOG1, active compounds read low 0.983 | S. cerevisiae deletion strains, locus YLR221C, strain rsa3, active compounds read low 0.973 | S. cerevisiae deletion strains, locus YLR258W, strain gsy2, active compounds read low 0.993 | S. cerevisiae deletion strains, locus YLR262C, strain YPT6 (second series), active compounds read low 0.987 | S. cerevisiae deletion strains, locus YLR262C, strain YPT6, active compounds read low 1.01 | S. cerevisiae deletion strains, locus YLR268W, strain sec22, active compounds read low 0.999 | S. cerevisiae deletion strains, locus YLR320W, strain mms22, active compounds read low 0.957 | S. cerevisiae deletion strains, locus YLR330W, strain CHS5, active compounds read low 1.01 | S. cerevisiae deletion strains, locus YLR342W, strain FKS1 (second series), active compounds read low 1.06 | S. cerevisiae deletion strains, locus YLR342W, strain FKS1, active compounds read low 0.988 | S. cerevisiae deletion strains, locus YLR357W, strain rsc2, active compounds read low 0.978 | S. cerevisiae deletion strains, locus YLR370C, strain arc18, active compounds read low 0.983 | S. cerevisiae deletion strains, locus YLR371W, strain rom2, active compounds read low 1.01 | S. cerevisiae deletion strains, locus YLR384C, strain iki3, active compounds read low 0.986 | S. cerevisiae deletion strains, locus YLR418C, strain cdc73, active compounds read low 1.01 | S. cerevisiae deletion strains, locus YML016C, strain PPZ1, active compounds read low 1.01 | S. cerevisiae deletion strains, locus YML032C, strain rad52, active compounds read low 0.983 | S. cerevisiae deletion strains, locus YML120C, strain ndi1, active compounds read low 0.981 | S. cerevisiae deletion strains, locus YML124C, strain tub3, active compounds read low 1 | S. cerevisiae deletion strains, locus YMR058W, strain fet3, active compounds read low 0.97 | S. cerevisiae deletion strains, locus YMR078C, strain ctf18, active compounds read low 1 | S. cerevisiae deletion strains, locus YMR125W, strain sto1, active compounds read low 1.01 | S. cerevisiae deletion strains, locus YMR129W, active compounds read low 0.992 | S. cerevisiae deletion strains, locus YMR205C, strain PFK2, active compounds read low 0.978 | S. cerevisiae deletion strains, locus YMR223W, strain ubp8, active compounds read low 1.02 | S. cerevisiae deletion strains, locus YMR231W, strain pep5, active compounds read low 1 | S. cerevisiae deletion strains, locus YMR307W, strain GAS1, active compounds read low 1.06 | S. cerevisiae deletion strains, locus YNL067W, strain RPL9B, active compounds read low 0.985 | S. cerevisiae deletion strains, locus YNL071W, strain lat1, active compounds read low 0.994 | S. cerevisiae deletion strains, locus YNL153C, strain GIM3, active compounds read low 0.975 | S. cerevisiae deletion strains, locus YNL183C, strain NPR1, active compounds read low 0.927 | S. cerevisiae deletion strains, locus YNL209W, strain ssb2, active compounds read low 0.993 | S. cerevisiae deletion strains, locus YNL233W, strain BNI4, active compounds read low 0.993 | S. cerevisiae deletion strains, locus YNL248C, strain rpa49, active compounds read low 0.996 | S. cerevisiae deletion strains, locus YNL250W, strain rad50, active compounds read low 1.01 | S. cerevisiae deletion strains, locus YNL271C, strain bni1, active compounds read low 1.01 | S. cerevisiae deletion strains, locus YNL298W, strain CLA4, active compounds read low 1.02 | S. cerevisiae deletion strains, locus YNL307C, strain MCK1, active compounds read low 1.01 | S. cerevisiae deletion strains, locus YNL322C, strain KRE1 (second series), active compounds read low 0.992 | S. cerevisiae deletion strains, locus YNR049C, strain mso1, active compounds read low 0.986 | S. cerevisiae deletion strains, locus YNR052C, strain pop2, active compounds read low 1.01 | S. cerevisiae deletion strains, locus YOL006C, strain TOP1, active compounds read low 0.953 | S. cerevisiae deletion strains, locus YOL012C, strain htz1 0.78 | S. cerevisiae deletion strains, locus YOL147C, strain pex11, active compounds read low 1.01 | S. cerevisiae deletion strains, locus YOR001W, strain rrp6, active compounds read low 0.997 | S. cerevisiae deletion strains, locus YOR061W, strain CKA2, active compounds read low 1 | S. cerevisiae deletion strains, locus YOR069W, strain VPS5, active compounds read low 1.01 | S. cerevisiae deletion strains, locus YOR070C, strain gyp1, active compounds read low 0.999 | S. cerevisiae deletion strains, locus YOR080W, strain dia2, active compounds read low 0.982 | S. cerevisiae deletion strains, locus YOR083W, strain WHI5, active compounds read low 0.969 | S. cerevisiae deletion strains, locus YOR106W, strain vam3, active compounds read low 0.958 | S. cerevisiae deletion strains, locus YOR136W, strain idh2, active compounds read low 0.992 | S. cerevisiae deletion strains, locus YOR144C, strain elg1, active compounds read low 0.998 | S. cerevisiae deletion strains, locus YOR184W, strain ser1, active compounds read low 0.998 | S. cerevisiae deletion strains, locus YOR231W, strain MKK1, active compounds read low 0.987 | S. cerevisiae deletion strains, locus YOR265W, strain rbl2, active compounds read low 0.988 | S. cerevisiae deletion strains, locus YOR270C, strain vph1, active compounds read low 0.956 | S. cerevisiae deletion strains, locus YOR290C, strain snf2, active compounds read low 0.964 | S. cerevisiae deletion strains, locus YOR316C, strain cot1, active compounds read low 1.01 | S. cerevisiae deletion strains, locus YPL051W, strain arl3, active compounds read low 0.998 | S. cerevisiae deletion strains, locus YPL055C, strain LGE1, active compounds read low 0.934 | S. cerevisiae deletion strains, locus YPL078C, strain atp4, active compounds read low 0.988 | S. cerevisiae deletion strains, locus YPL106C, strain sse1, active compounds read low 0.952 | S. cerevisiae deletion strains, locus YPL240C, strain hsp82, active compounds read low 0.998 | S. cerevisiae deletion strains, locus YPL241C, strain CIN2, active compounds read low 1.01 | S. cerevisiae deletion strains, locus YPL256C, strain CLN2, active compounds read low 0.976 | S. cerevisiae deletion strains, locus YPR119W, strain clb2, active compounds read low 1.01 | S. cerevisiae deletion strains, locus YPR141C, strain kar3, active compounds read low 1.01 | S. cerevisiae deletion strains, locus YPR163C, strain tif3, active compounds read low 1.01 | S. cerevisiae deletion strains, locus YPR167C, strain met16, active compounds read low 1.01 | S. cerevisiae deletion strains, strain wtn01, active compounds read low 1.01 | S. cerevisiae strains, strain wild type, active compounds read low 1
